Laboratory results: the supplement of paper PMC12350171
Counter-ions that a name gives are not always drawn.

Each molecule was assayed on Haemophilus parainfluenzae (assay: growth AUC normalised to DMSO control (fraction of control); higher = less growth inhibition, active = hit call of the paper). Conditions: 20 µM;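 active = AUC significantly below DMSO controls by Student t-fit with adjusted P under 0.01; inactive = not significantly reduced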.
Procedure, shortened: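 After two anaerobic passages, pathogens were added at a starting OD578 of 0.01 to pre-reduced mGAM plates holding compound at 20 μM with 1% DMSO; hemin and NAD were supplemented for Haemophilus parainfluenzae. Sealed with breathable membranes, plates were read at OD578 hourly for 24 h, in three biological replicates. The trapezoidal rule, applied up to the exponential-to-stationary transition, gave the growth-curve AUC, which was normalised to DMSO controls on the same plate.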

SMILES | growth AUC normalised to DMSO control
CC(=O)Nc1ccc(OCC(O)CNC(C)C)cc1 (stereo unspecified) [Practolol] | 1.01 (inactive)
CO[C@H]1C[C@H](O[C@H]2[C@H](C)[C@@H](O[C@@H]3O[C@H](C)C[C@H](N(C)C)[C@H]3OC(C)=O)[C@@H](C)C[C@@]3(CO3)C(=O)[C@H](C)[C@@H](OC(C)=O)[C@@H](C)[C@@H](C)OC(=O)[C@@H]2C)O[C@@H](C)[C@@H]1OC(C)=O [Troleandomycin] | 0.921 (inactive)
Cc1cccn2c(=O)c(-c3nnn[nH]3)cnc12 [Pemirolast potassium] | 0.933 (inactive)
Clc1ccc(CO/N=C(\Cn2ccnc2)c2ccc(Cl)cc2Cl)c(Cl)c1 [Oxiconazole nitrate] | 1.01 (inactive)
CN1CCN(CCCN2c3ccccc3Sc3ccc(Cl)cc32)CC1 [Prochlorperazine dimaleate] | 0.913 (inactive)
CC(C)NC(=N)NC(=N)Nc1ccc(Cl)cc1 [Proguanil hydrochloride] | 0.973 (inactive)
C(=C\c1ccccc1)/CN1CCN(C(c2ccccc2)c2ccccc2)CC1 [Cinnarizine] | 0.817 (inactive)
CN(N=O)C(=O)N[C@H]1C(O)O[C@H](CO)[C@@H](O)[C@@H]1O (mixture of isomers) [Streptozotocin] | 0.172 (active)
Cc1ccc(Cl)c(Nc2ccccc2C(=O)O)c1Cl [Meclofenamic acid sodium salt monohydrate] | 0.94 (inactive)
Nc1nc(N)nc(-c2cc(Cl)ccc2Cl)n1 [Irsogladine maleate] | 1.01 (inactive)
Cc1ccc(C)c(OCCCC(C)(C)C(=O)O)c1 [Gemfibrozil] | 0.971 (inactive)
c1coc(CNc2ncnc3[nH]cnc23)c1 [Kinetin] | 1.01 (inactive)
Clc1cccc(Cl)c1NC1=NCCN1 [Clonidine hydrochloride] | 0.978 (inactive)
CCOC(=O)C1=C(C)NC(C)=C(C(=O)OC)C1c1cccc(Cl)c1Cl (stereo unspecified) [Felodipine] | 0.863 (inactive)
CCCN[C@H]1CCc2nc(N)sc2C1 [Pramipexole dihydrochloride] | 0.985 (inactive)
CN1CCOC(c2ccccc2)c2ccccc2C1 (stereo unspecified) [Nefopam hydrochloride] | 1 (inactive)
Nc1ccc(S(N)(=O)=O)cc1 [Sulfanilamide] | 0.997 (inactive)
C#C[C@]1(OC(C)=O)CC[C@H]2[C@@H]3CCC4=CC(=NO)CC[C@@H]4[C@H]3CC[C@@]21CC (mixture of isomers) [Norgestimate] | 0.908 (inactive)
O=C(CCCCC(=O)Nc1c(I)cc(I)c(C(=O)O)c1I)Nc1c(I)cc(I)c(C(=O)O)c1I [Iodipamide] | 1.01 (inactive)
CC1(C)S[C@@H]2[C@H](NC(=O)[C@H](N)c3ccccc3)C(=O)N2[C@H]1C(=O)O [Ampicillin trihydrate] | 0.0576 (active)
Cc1cc(=O)n(-c2ccccc2)n1C [Antipyrine] | 0.988 (inactive)
CN1CCN(c2c(F)cc3c(=O)c(C(=O)O)cn4c3c2SCC4)CC1 [Rufloxacin] | 0.0692 (active)
CC(Cc1cccc(C(F)(F)F)c1)NCCOC(=O)c1ccccc1 (stereo unspecified) [Benfluorex] | 0.93 (inactive)
Nc1ncnc2c1ncn2[C@@H]1O[C@H](CO)[C@@H](O)[C@@H]1O [Vidarabine] | 0.96 (inactive)
CCCCOc1cc(C(=O)NCCN(CC)CC)c2ccccc2n1 [Dibucaine] | 0.849 (inactive)
NS(=O)(=O)c1cc(Cl)c(Cl)c(S(N)(=O)=O)c1 [Dichlorphenamide] | 1.03 (inactive)
